Experimental data from the supplement of paper PMC12350171.
Where a name gives a salt, the structure may show the parent alone. A number with no mark means an inactive call.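 Rule for the calls: active = AUC significantly below DMSO controls by Student t-fit with adjusted P under 0.01; inactive = not significantly reduced.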

test system: Haemophilus parainfluenzae; test: growth AUC normalised to DMSO control (fraction of control); higher = less growth inhibition, active = hit call of the paper; conditions: 20 µM
Outline: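 Hemin and NAD were added to the medium for Haemophilus parainfluenzae. All pathogens, after two anaerobic passages, were inoculated at a starting OD578 of 0.01 into pre-reduced mGAM plates with 20 μM compound and 1% DMSO under breathable seals, and OD578 was read hourly for 24 h in three biological replicates. AUC of each growth curve was obtained with the trapezoidal rule up to the exponential-to-stationary transition and normalised to DMSO controls from the same plate.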

| SMILES | growth AUC normalised to DMSO control |
| --- | --- |
| COc1ccc(-c2cc(=O)c3c(O)cc(O[C@@H]4O[C@H](CO[C@@H]5O[C@@H](C)[C@H](O)[C@@H](O)[C@H]5O)[C@@H](O)[C@H](O)[C@H]4O)cc3o2)cc1O [Diosmin] | 0.784 |
| CCOc1ccc(NC(C)=O)cc1 [Phenacetin] | 0.924 |
| CCn1cc(C(=O)O)c(=O)c2cc(F)c(N3CCNCC3)cc21 [Norfloxacin] | 0.0519 (active) |
| COc1ccc2[nH]cc(CCNC(C)=O)c2c1 [Melatonin] | 0.966 |
| CC[C@]12CCCN3CCc4c(n(c5ccccc45)[C@@](O)(C(=O)OC)C1)[C@@H]32 [Vincamine] | 0.98 |
| c1ccc(C2CN3CCSC3=N2)cc1 (centres undefined) [Tetramisole hydrochloride] | 0.997 |
| Cc1scc2c1N(C(=O)CN1CCN(C)CC1)c1ccccc1NC2=O [Telenzepine dihydrochloride] | 1 |
| CN(C)C(=N)NC(=N)N [Metformin hydrochloride] | 1.03 |
| Cc1cc(NC(=O)C2=C(O)c3ccccc3S(=O)(=O)N2C)no1 [Isoxicam] | 0.991 |
| CCOC(=O)O[C@]1(C(=O)COC(=O)CC)CC[C@H]2[C@@H]3CCC4=CC(=O)C=C[C@]4(C)[C@H]3[C@@H](O)C[C@@]21C [Prednicarbate] | 1.16 |
| O=c1cc(-c2ccc(O)c(O)c2)oc2cc(O)cc(O)c12 [Luteolin] | 1.02 |
| OC(CCN1CCCCC1)(c1ccccc1)C1CCCCC1 (centres undefined) [Trihexyphenidyl-D,L hydrochloride] | 1.01 |
| CN[C@H](CC(C)C)C(=O)N[C@H]1C(=O)N[C@@H](CC(N)=O)C(=O)N[C@H]2C(=O)N[C@H]3C(=O)N[C@H](C(=O)N[C@H](C(=O)O)c4cc(O)cc(O)c4-c4cc3ccc4O)[C@H](O)c3ccc(c(Cl)c3)Oc3cc2cc(c3O[C@@H]2O[C@H](CO)[C@@H](O)[C@H](O)[C@H]2O[C@H]2C[C@](C)(N)[C@H](O)[C@H](C)O2)Oc2ccc(cc2Cl)[C@H]1O [Vancomycin hydrochloride] | 1.01 |
| Nc1nc2c(ncn2COCCO)c(=O)[nH]1 [Acyclovir] | 1.01 |
| Cn1ccnc1S [Methimazole] | 1.02 |
| CN1CCC[C@@H]1CCO[C@](C)(c1ccccc1)c1ccc(Cl)cc1 [Clemastine fumarate] | 0.973 |
| CCOc1ccc(Cc2nccc3cc(OCC)c(OCC)cc23)cc1OCC [Ethaverine hydrochloride] | 1.02 |
| NS(=O)(=O)c1cc(C2(O)NC(=O)c3ccccc32)ccc1Cl (centres undefined) [Chlorthalidone] | 1.01 |
| CCCCc1nc(Cl)c(CO)n1Cc1ccc(-c2ccccc2-c2nnn[nH]2)cc1 [Losartan] | 1.45 |
| CC/C(=C(\c1ccccc1)c1ccc(OCCN(C)C)cc1)c1ccccc1 [Tamoxifen citrate] | 0.997 |

| SMILES | growth AUC normalised to DMSO control |
| --- | --- |
| CCCCC(O)c1ccccc1 (centres undefined) [Fenipentol] | 0.989 |
| CCCNC(C)(C)COC(=O)c1ccccc1 [Meprylcaine hydrochloride] | 1.03 |
| C[C@H]1O[C@@H](O[C@H]2[C@@H](O)C[C@H](O[C@H]3[C@@H](O)C[C@H](O[C@H]4CC[C@@]5(C)[C@H](CC[C@@H]6[C@@H]5C[C@@H](O)[C@]5(C)[C@@H](C7=CC(=O)OC7)CC[C@]65O)C4)O[C@@H]3C)O[C@@H]2C)C[C@H](O)[C@@H]1O [Digoxin] | 0.979 |
| CCN(CC)CCOCCOC(=O)C1(c2ccccc2)CCCC1 [Carbetapentane citrate] | 1 |
| Nc1nc2n[nH]nc2c(=O)[nH]1 [Azaguanine-8] | 0.992 |
| CC(=O)c1ccc2c(c1)N(CCCN(C)C)c1ccccc1S2 [Acetopromazine maleate salt] | 0.95 |
| C[C@@H]1C[C@H]2[C@@H]3CCC4=CC(=O)C=C[C@]4(C)[C@@]3(Cl)[C@@H](O)C[C@]2(C)[C@@]1(OC(=O)c1ccco1)C(=O)CCl [Mometasone furoate] | 1.05 |
| CC(=O)OCC1=C(C(=O)O)N2C(=O)[C@@H](NC(=O)Cc3cccs3)[C@H]2SC1 [Cephalothin sodium salt] | 0.0326 (active) |
| COC1=CC(=O)C[C@@H](C)[C@]12Oc1c(Cl)c(OC)cc(OC)c1C2=O [Griseofulvin] | 1.02 |
| C[C@H](CCC(=O)O)[C@H]1CC[C@H]2[C@@H]3C(=O)C[C@@H]4CC(=O)CC[C@]4(C)[C@H]3CC(=O)[C@]12C [Dehydrocholic acid] | 0.972 |
| CCCCCCCCCCCCCCCC[N+](C)(C)CCN(Cc1ccc(OC)cc1)c1ncccn1 [Thonzonium bromide] | 0.978 |
| COC(=O)C1=C(C)NC(C)=C(C(=O)OCC(C)C)C1c1ccccc1[N+](=O)[O-] (centres undefined) [Nisoldipine] | 0.996 |
| CC(CN(C)C)CN1c2ccccc2CCc2ccccc21 (centres undefined) [Trimipramine maleate salt] | 1.07 |
| CN(C)CCOc1ccc(/C(=C(/CCCl)c2ccccc2)c2ccccc2)cc1 [Toremifene] | 0.997 |
| CC(=O)N(CC(O)CN(C(C)=O)c1c(I)c(C(=O)NCC(O)CO)c(I)c(C(=O)NCC(O)CO)c1I)c1c(I)c(C(=O)NCC(O)CO)c(I)c(C(=O)NCC(O)CO)c1I (centres undefined) [Iodixanol] | 0.976 |
| CC(C)NCC(O)c1ccc(NS(C)(=O)=O)cc1 (centres undefined) [Sotalol hydrochloride] | 1 |
| Cc1cccc(C)c1OCC(C)N (centres undefined) [Mexiletine hydrochloride] | 1.02 |
| N=C(N)N/N=C/c1c(Cl)cccc1Cl [Guanabenz acetate] | 0.972 |
| Cc1ncc(CO)c(CO)c1O [Pyridoxine hydrochloride] | 0.958 |
